The structures appear in SMILES notation. Active and inactive are the calls of the source.

The test system of experiment [1] is Plasmodium falciparum Sir2 (PF13_0152, Sir2A). Put plainly: Plasmodium falciparum Sir2A binding compounds – biochemical, small-molecule microarray, 635 nm fluorescence, primary screen (AID 1098).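 Further: score merges spot fluorescence intensity with its signal-to-noise ratio.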 The settings on record: fluorescence 635 nm, higher = more signal.
A short description of experiment [2]: probe aDKK1 binding to arrayed compounds – biochemical, biotinylated probe, 635/667 nm fluorescence, primary screen (AID 1099).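 Further: score merges 667nm spot fluorescence with signal to noise across triplicate slides.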 The settings on record: small-molecule microarray, higher = more signal.
Experiment [3] in a line: probe aCHRDL2 binding to arrayed compounds – biochemical, biotinylated probe, 635/667 nm fluorescence, primary screen (AID 1100). The settings on record: small-molecule microarray, higher = more signal.
A short description of experiment [4]: change in splice reporter luminescence, either direction, cell-based, HEK293, spliceosome inhibition project, primary screen (AID 1101).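 Further: HEK293 cells carrying a splicing-competent luciferase reporter gene; test concentration not given here.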 The settings on record: HEK293 splicing luciferase reporter, 24 h, higher = more signal, called active from +8 up or from −8 down.
In experiment [5] the target is Fibroblast growth factor 10 (Homo sapiens) (UniProt O15520). The experiment can be described thus: compounds binding fibroblast growth factor 10 – biochemical, small-molecule microarray, 635 nm fluorescence, primary screen (AID 1102). The settings on record: FGF10 binding, fluorescence 635 nm, higher = more signal.
Experiment [6] relates to glycogen synthase kinase-3 (GSK3A per assay name; protocol says GSK3B). Put plainly: compounds binding glycogen synthase kinase-3 – biochemical, small-molecule microarray, 635 nm fluorescence, GSK3A, primary screen (AID 1103). Further: the record names both GSK3A and GSK3B. The settings on record: fluorescence 635 nm, higher = more signal.
Experiment [7] concerns the target Epidermal growth factor receptor (Homo sapiens) (UniProt P00533). The experiment can be described thus: compounds binding epidermal growth factor receptor – biochemical, small-molecule microarray, 635 nm fluorescence, primary screen (AID 1104).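 Further: score merges 667 nm emission intensity with spot signal to noise over triplicate slides.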 The settings on record: EGFR binding, higher = more signal.
Experiment [8] concerns the target Follistatin-related protein 3 (Homo sapiens) (UniProt O95633). Put plainly: compounds binding follistatin-related protein 3 – biochemical, small-molecule microarray, 635 nm fluorescence, primary screen (AID 1105).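 Further: score merges emission near 667 nm and signal to noise per printed spot across three slides.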 The settings on record: FSTL3 binding, higher = more signal.
For experiment [9], the target named is Dickkopf-related protein 1 (Homo sapiens) (UniProt O94907). The experiment can be described thus: small molecules binding DKK1 protein – biochemical, small-molecule microarray, 635 nm fluorescence scan, primary screen (AID 1106).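 Further: score merges emission near 667 nm with signal to noise over three replicate slides.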 The settings on record: higher = more signal.
In experiment [10] the test system is Inhibin beta A chain (activin A). Put plainly: small molecules binding activin A – biochemical, small-molecule microarray, 635 nm fluorescence scan, primary screen (AID 1107).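 Further: mouse activin A protein probed at 4.33 µg/mL on printed slides; score merges bound-protein fluorescence near 667 nm with spot signal-to-noise.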 The settings on record: INHBA, higher = more signal.
The subject of experiment [11] is Human papillomavirus type 1a protein E7 (residues 44-93). Put plainly: small molecules binding HPV E7 44-93 – biochemical, small-molecule microarray, residues 44-93, 635 nm fluorescence, primary screen (AID 1108).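 Further: E7 fragment applied at 1 µg/mL in TBST for 1 h at 4 C; score combines spot fluorescence with its signal to noise ratio.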 The settings on record: fluorescence 635 nm, higher = more signal.
Experiment [12] is described as follows: hepatitis C replication reporter changes, two-sided – Huh7 cells, luciferase reporter, HCV replication inhibitor project, primary screen (AID 1109).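 Further: huh7 hepatoma cells harbouring a luciferase neomycin HCV replicon reporter; luciferase luminescence as measure of HCV replicon replication; test concentration not given here.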 The settings on record: Huh7 HCV replicon luciferase reporter, 48 h; higher = more signal.
In experiment [13] the target is Left-right determination factor 2 (Homo sapiens) (UniProt O00292). The experiment can be described thus: small molecules binding LEFTY2 protein – biochemical, small-molecule microarray, 635 nm fluorescence scan, primary screen (AID 1110). The settings on record: higher = more signal.
The target of experiment [14] is Calmodulin-1 (Homo sapiens) (UniProt P0DP23). Put plainly: small molecules binding calmodulin-1 with EGTA – biochemical, small-molecule microarray, Cy5-labelled CALM1, profiling panel (AID 1111).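 Further: labelled calmodulin applied in Tris saline Tween buffer holding calcium plus EGTA and DTT.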 The settings on record: Cy5-CALM1 binding fluorescence, higher = more signal.
Experiment [15] has the same target. Put plainly: small molecules binding Ca-loaded calmodulin-1 – biochemical, small-molecule microarray, Cy5-labelled CALM1, plus calcium, artefact control for SMM control-protein annotation, profiling panel (AID 1112).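 Further: score merges spot fluorescence with signal to noise from triplicate slides.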 The settings on record: Cy5-CALM1 binding fluorescence, higher = more signal.
The nature of experiment [16]: probe aWnt5a binding to arrayed compounds – biochemical, biotinylated probe, 635/667 nm fluorescence, primary screen (AID 1113).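 Further: score merges 667 nm fluorescence intensity with signal-to-noise per printed feature.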 The settings on record: small-molecule microarray, higher = more signal.
The nature of experiment [17]: probe aShh binding to arrayed compounds – biochemical, biotinylated probe, 635/667 nm fluorescence, primary screen (AID 1114).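 Further: probe is biotin-labelled aShh protein from a stem cell growth factor screen; measures binding of labelled protein to compounds printed on the slide; score merges feature fluorescence at 667 nm with signal-to-noise.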 The settings on record: small-molecule microarray, higher = more signal.
The nature of experiment [18]: probe aNog binding to arrayed compounds – biochemical, biotinylated probe, 635/667 nm fluorescence, primary screen (AID 1115).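 Further: probe is biotinylated aNog protein used at 0.15 µg/mL for 1 h at 4 C; z-score combines 667 nm fluorescence of each spot with its signal to noise.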 The settings on record: small-molecule microarray, higher = more signal.
Experiment [19] deals with Torsin-1A-interacting protein 1 (Homo sapiens) (UniProt Q5JTV8). The experiment can be described thus: compound microarray binding of lysate hLAP1 – cell lysate, small-molecule microarray, COS7 lysate, 635/667 nm fluorescence, primary screen (AID 1116). The settings on record: 635 nm fluorescence, higher = more signal.
Experiment [20] deals with Alpha-bungarotoxin (Bungarus multicinctus) (UniProt P60615). Put plainly: compounds binding labelled alpha-BTX control protein – biochemical, small-molecule microarray, Alexa647 label, 635/667 nm fluorescence, artefact control for SMM control protein annotation, profiling panel (AID 1117). The settings on record: alpha-BTX-A647 binding fluorescence, higher = more signal.
Alpha-bungarotoxin (Bungarus multicinctus), sequence (P60615 whole entry, looked up): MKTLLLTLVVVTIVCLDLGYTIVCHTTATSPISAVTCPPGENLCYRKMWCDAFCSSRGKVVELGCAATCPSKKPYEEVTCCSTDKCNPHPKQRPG

Left-right determination factor 2 (Homo sapiens), sequence (O00292 whole entry, looked up): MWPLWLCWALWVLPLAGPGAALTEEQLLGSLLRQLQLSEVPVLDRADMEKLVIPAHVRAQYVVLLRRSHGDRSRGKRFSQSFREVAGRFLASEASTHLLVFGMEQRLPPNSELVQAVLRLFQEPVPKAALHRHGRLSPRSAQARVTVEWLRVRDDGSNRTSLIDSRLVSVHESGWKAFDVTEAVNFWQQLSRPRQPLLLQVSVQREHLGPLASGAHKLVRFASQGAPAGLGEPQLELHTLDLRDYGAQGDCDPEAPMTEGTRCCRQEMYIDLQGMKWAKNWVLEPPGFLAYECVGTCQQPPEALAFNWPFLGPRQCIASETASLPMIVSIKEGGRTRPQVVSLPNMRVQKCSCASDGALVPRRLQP
Epidermal growth factor receptor (Homo sapiens), sequence (P00533 whole entry, looked up): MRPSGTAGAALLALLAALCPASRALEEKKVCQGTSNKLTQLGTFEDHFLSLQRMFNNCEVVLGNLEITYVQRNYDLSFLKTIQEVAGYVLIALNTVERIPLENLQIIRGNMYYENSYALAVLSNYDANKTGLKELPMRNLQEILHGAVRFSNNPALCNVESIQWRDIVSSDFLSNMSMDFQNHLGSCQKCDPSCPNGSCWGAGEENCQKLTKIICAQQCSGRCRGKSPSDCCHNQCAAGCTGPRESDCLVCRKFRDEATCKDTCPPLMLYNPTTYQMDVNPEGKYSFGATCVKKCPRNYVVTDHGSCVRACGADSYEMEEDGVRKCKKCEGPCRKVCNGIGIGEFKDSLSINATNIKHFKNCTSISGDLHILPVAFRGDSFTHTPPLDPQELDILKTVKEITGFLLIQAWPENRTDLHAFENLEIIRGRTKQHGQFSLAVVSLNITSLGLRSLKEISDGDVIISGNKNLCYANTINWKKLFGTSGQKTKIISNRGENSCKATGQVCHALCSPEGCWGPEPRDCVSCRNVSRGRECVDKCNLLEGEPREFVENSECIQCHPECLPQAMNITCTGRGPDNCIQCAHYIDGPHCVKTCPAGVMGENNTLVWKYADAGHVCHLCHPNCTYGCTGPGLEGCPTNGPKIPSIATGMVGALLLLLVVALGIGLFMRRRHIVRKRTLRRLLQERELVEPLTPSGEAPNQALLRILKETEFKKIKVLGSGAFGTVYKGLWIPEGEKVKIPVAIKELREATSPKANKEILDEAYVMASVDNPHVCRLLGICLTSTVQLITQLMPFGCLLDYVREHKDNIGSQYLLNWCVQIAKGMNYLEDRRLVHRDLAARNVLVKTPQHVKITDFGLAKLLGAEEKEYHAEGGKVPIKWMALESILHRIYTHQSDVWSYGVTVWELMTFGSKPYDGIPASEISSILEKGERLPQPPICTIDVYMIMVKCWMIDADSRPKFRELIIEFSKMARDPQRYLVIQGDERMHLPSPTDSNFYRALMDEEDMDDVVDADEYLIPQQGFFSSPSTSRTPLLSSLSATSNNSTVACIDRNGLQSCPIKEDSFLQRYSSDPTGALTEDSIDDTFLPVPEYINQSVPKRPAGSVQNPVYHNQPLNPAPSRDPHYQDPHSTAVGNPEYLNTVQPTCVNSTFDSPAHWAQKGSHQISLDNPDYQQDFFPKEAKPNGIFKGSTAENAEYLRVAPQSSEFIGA
Fibroblast growth factor 10 (Homo sapiens), sequence (O15520 whole entry, looked up): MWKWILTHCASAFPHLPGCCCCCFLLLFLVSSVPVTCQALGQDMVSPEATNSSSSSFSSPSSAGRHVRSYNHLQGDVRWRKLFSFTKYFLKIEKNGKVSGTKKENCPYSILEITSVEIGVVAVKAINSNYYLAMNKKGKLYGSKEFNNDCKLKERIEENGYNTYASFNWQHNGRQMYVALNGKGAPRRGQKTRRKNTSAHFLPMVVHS
Torsin-1A-interacting protein 1 (Homo sapiens), sequence (Q5JTV8 whole entry, looked up): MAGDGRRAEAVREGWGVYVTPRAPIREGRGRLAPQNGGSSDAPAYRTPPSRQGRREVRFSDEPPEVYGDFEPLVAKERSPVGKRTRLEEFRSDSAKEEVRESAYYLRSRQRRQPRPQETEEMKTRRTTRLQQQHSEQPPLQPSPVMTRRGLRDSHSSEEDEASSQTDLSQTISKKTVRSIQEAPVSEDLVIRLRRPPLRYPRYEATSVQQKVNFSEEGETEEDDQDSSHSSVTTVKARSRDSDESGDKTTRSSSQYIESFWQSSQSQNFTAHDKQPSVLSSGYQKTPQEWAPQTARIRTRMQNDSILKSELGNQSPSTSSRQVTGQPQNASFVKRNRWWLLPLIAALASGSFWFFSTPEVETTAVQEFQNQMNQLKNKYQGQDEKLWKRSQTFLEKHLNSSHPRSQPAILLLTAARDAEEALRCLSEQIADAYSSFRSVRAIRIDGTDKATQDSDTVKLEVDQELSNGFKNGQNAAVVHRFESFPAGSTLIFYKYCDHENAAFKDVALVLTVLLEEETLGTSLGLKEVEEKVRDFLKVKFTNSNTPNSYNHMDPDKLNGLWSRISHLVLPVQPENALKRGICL
Follistatin-related protein 3 (Homo sapiens), sequence (O95633 whole entry, looked up): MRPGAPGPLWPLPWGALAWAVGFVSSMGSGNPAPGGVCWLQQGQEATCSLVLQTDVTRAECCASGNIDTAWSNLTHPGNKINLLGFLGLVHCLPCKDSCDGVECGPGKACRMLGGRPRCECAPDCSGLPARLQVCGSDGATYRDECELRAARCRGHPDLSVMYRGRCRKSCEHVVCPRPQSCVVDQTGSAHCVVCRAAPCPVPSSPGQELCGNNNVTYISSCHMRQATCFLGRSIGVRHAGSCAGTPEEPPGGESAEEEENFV
Dickkopf-related protein 1 (Homo sapiens), sequence (O94907 whole entry, looked up): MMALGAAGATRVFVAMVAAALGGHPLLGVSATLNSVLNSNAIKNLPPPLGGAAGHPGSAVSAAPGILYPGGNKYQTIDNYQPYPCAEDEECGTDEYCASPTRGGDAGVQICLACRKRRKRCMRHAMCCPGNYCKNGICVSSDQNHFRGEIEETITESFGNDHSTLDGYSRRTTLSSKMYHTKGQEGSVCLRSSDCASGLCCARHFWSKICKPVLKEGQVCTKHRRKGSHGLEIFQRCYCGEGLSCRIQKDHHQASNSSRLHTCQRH

On to `CCOC(=O)C[C@H]1[C@H](OC(=O)Cc2ccc3c(c2)OCO3)[C@@H](NC(=O)Cc2ccc(OC)cc2)c2cc(OCCCO)ccc2N1C(=O)c1ccccc1`, for which the composite z-score worked out at 1.07 in [1]; 0.423 in experiment [2]; 0.383 in experiment [3]; 0.647 in experiment [5]; 0.614 in [6]; 0.0042 in experiment [7]. The composite z-score in experiment [8] was 0.312; in experiment [9], 0.149; in [10] it was 0.265; in experiment [11] it was 0.142; in experiment [13], 0.609; in experiment [14], 0.0314. For the same compound, the composite z-score in experiment [15] was -0.551; in [16] it was -0.154; in [17], 0.233; in experiment [18], 0.588; in experiment [19] it was 0.569; in [20], 0.997. Further, the z-score is -0.484 (inactive) in experiment [4] and -1.72 in experiment [12].

Turning to `CCOC(=O)C[C@H]1[C@H](OC(=O)c2ccccc2-c2ccccc2)[C@@H](NC(=O)CC(C)C)c2cc(OCCCO)ccc2N1C(=O)c1ccc2ccccc2n1`, the composite z-score is 0.74 in [1]; -0.0242 in [2]; -0.187 in [3]; 0.513 in experiment [5]; 0.561 in experiment [6]; 0.159 in [7]. The composite z-score was 0.368 in experiment [8]; 0.45 in experiment [9]; 1.08 in experiment [10]; 0.046 in experiment [11]; 0.186 in experiment [13]; 0.844 in experiment [14]. For the same compound, the composite z-score was -0.456 in [15]; -0.124 in experiment [16]; -0.0769 in experiment [17]; -0.134 in experiment [18]; 0.171 in [19]; 0.719 in [20]. The z-score in experiment [4] was -0.263 (inactive); in experiment [12] it was -0.578.

As to `COc1cc(OC)c(C(O)C2C=CC3C(=O)N(c4ccccc4)C(=O)C3N2Nc2ccc(C#N)cc2)cc1Br` (stereo not given), the composite z-score in experiment [1] came to 0.842; in [2], 1.56; in experiment [3], 1.4; in [5] it was 1.18; in [6] it was 0.687; in experiment [7], 0.763. In addition, the composite z-score in experiment [8] is 0.95; in experiment [9], -0.0884; in [10], 0.664; in experiment [11], 1.36; in experiment [13], 0.0166; in experiment [14], 2.19. The composite z-score in [15] worked out at 0.992; in experiment [16], 0.471; in [17] it was 0.196; in [18], 0.81; in experiment [19], 2.18; in [20], 2.42. Besides, the z-score in experiment [4] is 1.47 (inactive); in [12], -0.519.

In the case of `CCC[C@@H]1C[C@@]1(CCC)[C@@H](NP(=O)(c1ccccc1)c1ccccc1)c1ccc(Cl)cc1`, the composite z-score in experiment [1] is 0.219; in [2], 0.0536; in experiment [3], 0.292; in [5], -0.489; in experiment [6], -0.965; in [7] it was -0.537. Also, the composite z-score in [8] is -0.366; in experiment [9] it was 0.102; in experiment [10], 1.18; in [11], -0.213; in experiment [13], -0.427; in [14] it was -0.915. In addition, the composite z-score in experiment [15] was -1.31; in experiment [16] it was -0.127; in experiment [17], 1.44; in experiment [18], -0.532; in experiment [19], -0.357; in experiment [20] it was -0.846. Besides, the z-score is -2.26 (inactive) in experiment [4] and -1.62 in [12].

On to `CCN(CC)c1ccc(N2CC=CC34O[C@@H]5/C=C\CCC(C)OC(=O)C5[C@H]3C(=O)N(CCO)[C@@H]4C2=O)cc1` (stereo not given in full), for which the composite z-score in [1] was 0.752; in experiment [2] it was -0.18; in experiment [3], 0.477; in experiment [5], -0.736; in [6] it was -0.565; in experiment [7], -0.968. For the same compound, the composite z-score in experiment [8] is -0.421; in experiment [9], -0.771; in experiment [10], 0.907; in [11] it was 1.14; in experiment [13], -1.05; in [14] it was -0.653. In addition, the composite z-score in [15] is -0.897; in experiment [16], -0.148; in experiment [17], 0.147; in [18], -0.0503; in [19] it was 2.67; in experiment [20], -0.699. Moreover, the values for the z-score in experiment [4] and in experiment [12] were 0.00168 (inactive) and -1.35, respectively.

The values are drawn from PubChem BioAssay.
